Assay results reported in PubChem BioAssay (NCATS).
Results filed as inconclusive are left out. Calls of active or inactive are those of the source. The call rests on the fitted dose curve; in most records, active means well fitted inhibition curve with a large enough effect; inconclusive means small, poorly fitted or top-dose-only effect; inactive means flat fitted curve, though single readings scatter.

What was measured:
[1] = qHTS profiling for inhibitors of Plasmodium falciparum proliferation (AID 504749);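 further: 0% = DMSO vehicle and full inhibition = artemisinin control; nearly all actives have a fitted effect of over 60% in size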; conditions: P. falciparum in erythrocytes, SYBR Green DNA, 72 h, at 28.7 µM (top of the series)
Method in brief: (§1)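 In a 72 h erythrocytic culture (37 C, humidified, 5% CO2) at 2.5% hematocrit and 0.3% starting parasitemia, compounds were tested; SYBR Green I in detergent lysis buffer stained parasite DNA overnight.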

3D7 = assay: as above; conditions: P. falciparum in erythrocytes, SYBR Green DNA, 72 h; series mostly up to 28.7 µM
Method in brief: as §1

7G8 = assay: as above; conditions: P. falciparum in erythrocytes, SYBR Green DNA, 72 h; series mostly up to 28.7 µM
Method in brief: as §1

AA1029 = assay: as above; conditions: P. falciparum in erythrocytes, SYBR Green DNA, 72 h; series mostly up to 28.7 µM
Method in brief: as §1

AS120 = assay: as above; conditions: P. falciparum in erythrocytes, SYBR Green DNA, 72 h; series mostly up to 28.7 µM
Method in brief: as §1

ATS189 = assay: as above; conditions: P. falciparum in erythrocytes, SYBR Green DNA, 72 h; series mostly up to 28.7 µM
Method in brief: as §1

ATS95 = assay: as above; conditions: P. falciparum in erythrocytes, SYBR Green DNA, 72 h; series mostly up to 28.7 µM
Method in brief: as §1

C2A = assay: as above; conditions: P. falciparum in erythrocytes, SYBR Green DNA, 72 h; series mostly up to 28.7 µM
Method in brief: as §1

CP185 = assay: as above; conditions: P. falciparum in erythrocytes, SYBR Green DNA, 72 h; series mostly up to 28.7 µM
Method in brief: as §1

CP191 = assay: as above; conditions: P. falciparum in erythrocytes, SYBR Green DNA, 72 h; series mostly up to 28.7 µM
Method in brief: as §1

CP192 = assay: as above; conditions: P. falciparum in erythrocytes, SYBR Green DNA, 72 h; series mostly up to 28.7 µM
Method in brief: as §1

CP194 = assay: as above; conditions: P. falciparum in erythrocytes, SYBR Green DNA, 72 h; series mostly up to 28.7 µM
Method in brief: as §1

CP201 = assay: as above; conditions: P. falciparum in erythrocytes, SYBR Green DNA, 72 h; series mostly up to 28.7 µM
Method in brief: as §1

CP203 = assay: as above; conditions: P. falciparum in erythrocytes, SYBR Green DNA, 72 h; series mostly up to 28.7 µM
Method in brief: as §1

CP211 = assay: as above; conditions: P. falciparum in erythrocytes, SYBR Green DNA, 72 h; series mostly up to 28.7 µM
Method in brief: as §1

CP215 = assay: as above; conditions: P. falciparum in erythrocytes, SYBR Green DNA, 72 h; series mostly up to 28.7 µM
Method in brief: as §1

CP217 = assay: as above; conditions: P. falciparum in erythrocytes, SYBR Green DNA, 72 h; series mostly up to 28.7 µM
Method in brief: as §1

CP237 = assay: as above; conditions: P. falciparum in erythrocytes, SYBR Green DNA, 72 h; series mostly up to 28.7 µM
Method in brief: as §1

CP238 = assay: as above; conditions: P. falciparum in erythrocytes, SYBR Green DNA, 72 h; series mostly up to 28.7 µM
Method in brief: as §1

OC[C@H]1O[C@@H]2O[C@H]3[C@H](O)[C@@H](O)[C@@H](O[C@H]4[C@H](O)[C@@H](O)[C@@H](O[C@H]5[C@H](O)[C@@H](O)[C@@H](O[C@H]6[C@H](O)[C@@H](O)[C@@H](O[C@H]7[C@H](O)[C@@H](O)[C@@H](O[C@H]8[C@H](O)[C@@H](O)[C@@H](O[C@H]1[C@H](O)[C@H]2O)O[C@@H]8CO)O[C@@H]7CO)O[C@@H]6CO)O[C@@H]5CO)O[C@@H]4CO)O[C@@H]3CO
inactive: activity, negative = inhibition ([1]; parasite line A) 8.7% | activity, negative = inhibition ([1]; parasite line B) 8.53% | Potency (3D7) | Potency (7G8) | Potency (AA1029) | Potency (AS120) | Potency (ATS189) | Potency (ATS95) | Potency (C2A) | Potency (CP185) | Potency (CP191) | Potency (CP192) | Potency (CP194) | Potency (CP201) | Potency (CP203) | Potency (CP211) | Potency (CP215) | Potency (CP217) | Potency (CP237) | Potency (CP238)

Cc1cccc(C)c1NC(=O)CN1CCCC1
inactive: activity, negative = inhibition ([1]; parasite line A) -5.07% | activity, negative = inhibition ([1]; parasite line B) 5.99% | Potency (3D7) | Potency (7G8) | Potency (AA1029) | Potency (AS120) | Potency (ATS189) | Potency (ATS95) | Potency (C2A) | Potency (CP185) | Potency (CP191) | Potency (CP192) | Potency (CP194) | Potency (CP201) | Potency (CP203) | Potency (CP211) | Potency (CP215) | Potency (CP217) | Potency (CP238)

Nc1nc(N)c(-c2ccccc2)s1
inactive: activity, negative = inhibition ([1]; parasite line A) 18.4% | activity, negative = inhibition ([1]; parasite line B) 11.9% | Potency (3D7) | Potency (7G8) | Potency (AA1029) | Potency (AS120) | Potency (ATS189) | Potency (ATS95) | Potency (C2A) | Potency (CP185) | Potency (CP191) | Potency (CP192) | Potency (CP194) | Potency (CP201) | Potency (CP203) | Potency (CP211) | Potency (CP215) | Potency (CP217) | Potency (CP237) | Potency (CP238)

COc1cc(C(=S)N2CCOCC2)ccc1O
inactive: activity, negative = inhibition ([1]; parasite line A) 1.83% | activity, negative = inhibition ([1]; parasite line B) -2.75% | Potency (3D7) | Potency (7G8) | Potency (AA1029) | Potency (AS120) | Potency (ATS189) | Potency (ATS95) | Potency (C2A) | Potency (CP185) | Potency (CP191) | Potency (CP192) | Potency (CP194) | Potency (CP201) | Potency (CP203) | Potency (CP211) | Potency (CP215) | Potency (CP217) | Potency (CP237) | Potency (CP238)

CC(=O)Nc1ccc(CC(=O)O)cc1
inactive: activity, negative = inhibition ([1]; parasite line A) 9.92% | activity, negative = inhibition ([1]; parasite line B) 11.5% | Potency (3D7) | Potency (7G8) | Potency (AA1029) | Potency (AS120) | Potency (ATS189) | Potency (ATS95) | Potency (C2A) | Potency (CP185) | Potency (CP191) | Potency (CP192) | Potency (CP194) | Potency (CP201) | Potency (CP203) | Potency (CP211) | Potency (CP215) | Potency (CP217) | Potency (CP237) | Potency (CP238)

CCNC(=O)NCc1cccc(Cl)c1
inactive: activity, negative = inhibition ([1]; parasite line A) 14.6% | activity, negative = inhibition ([1]; parasite line B) 3.44% | Potency (3D7) | Potency (7G8) | Potency (AA1029) | Potency (AS120) | Potency (ATS189) | Potency (ATS95) | Potency (C2A) | Potency (CP185) | Potency (CP191) | Potency (CP192) | Potency (CP194) | Potency (CP201) | Potency (CP203) | Potency (CP211) | Potency (CP215) | Potency (CP217) | Potency (CP237) | Potency (CP238)

CCCCCCCCCCCCSCCOCCO
inactive: activity, negative = inhibition ([1]; parasite line A) 9.57% | activity, negative = inhibition ([1]; parasite line B) 14.6% | Potency (3D7) | Potency (7G8) | Potency (AA1029) | Potency (AS120) | Potency (ATS189) | Potency (ATS95) | Potency (C2A) | Potency (CP185) | Potency (CP191) | Potency (CP192) | Potency (CP194) | Potency (CP201) | Potency (CP203) | Potency (CP211) | Potency (CP215) | Potency (CP217) | Potency (CP237) | Potency (CP238)

OCc1ccccn1
inactive: activity, negative = inhibition ([1]; parasite line A) 7.68% | activity, negative = inhibition ([1]; parasite line B) 8.75% | Potency (3D7) | Potency (7G8) | Potency (AA1029) | Potency (AS120) | Potency (ATS189) | Potency (ATS95) | Potency (C2A) | Potency (CP185) | Potency (CP191) | Potency (CP192) | Potency (CP194) | Potency (CP201) | Potency (CP203) | Potency (CP211) | Potency (CP215) | Potency (CP217) | Potency (CP237) | Potency (CP238)

CCCCCCCCOc1ccc(C(=O)c2ccccc2)c(O)c1
inactive: activity, negative = inhibition ([1]; parasite line A) 16.4% | activity, negative = inhibition ([1]; parasite line B) 14.5% | Potency (3D7) | Potency (7G8) | Potency (AA1029) | Potency (AS120) | Potency (ATS189) | Potency (ATS95) | Potency (C2A) | Potency (CP185) | Potency (CP191) | Potency (CP192) | Potency (CP194) | Potency (CP201) | Potency (CP203) | Potency (CP211) | Potency (CP215) | Potency (CP217) | Potency (CP237) | Potency (CP238)

COP(=O)(OC)OC(c1ccc(Cl)cc1)P(=O)(OC)OC (stereo not drawn)
inactive: activity, negative = inhibition ([1]; parasite line A) 10.6% | activity, negative = inhibition ([1]; parasite line B) -3.59% | Potency (3D7) | Potency (7G8) | Potency (AA1029) | Potency (AS120) | Potency (ATS189) | Potency (ATS95) | Potency (C2A) | Potency (CP185) | Potency (CP191) | Potency (CP192) | Potency (CP194) | Potency (CP201) | Potency (CP203) | Potency (CP211) | Potency (CP215) | Potency (CP217) | Potency (CP237) | Potency (CP238)

OCCOCCN1CCN(C2=Nc3ccccc3Sc3ccccc32)CC1
inactive: activity, negative = inhibition ([1]; parasite line A) 0.502% | activity, negative = inhibition ([1]; parasite line B) 13.4% | Potency (3D7) | Potency (7G8) | Potency (AA1029) | Potency (AS120) | Potency (ATS189) | Potency (ATS95) | Potency (C2A) | Potency (CP185) | Potency (CP191) | Potency (CP192) | Potency (CP194) | Potency (CP201) | Potency (CP203) | Potency (CP211) | Potency (CP215) | Potency (CP217) | Potency (CP238)
